According to PubChem BioAssay:
Active and inactive are the calls of the source. Unless noted, how the calls were made is not given here.

Columns and labels:
[1] = tested on: XIP peptide (Xip251-270) binding; assay: XIP fragment 251-270 binding compounds – biochemical, small-molecule microarray, fluorescence 635/667 nm, 0.1 µg/mL protein, primary screen (AID 1182); details: fluorescent protein binding, 635 nm, higher = more signal, called active from +8 up or from −8 down
[2] = tested on: XIP peptide (Xip251-270); assay: compounds binding XIP fragment 251-270 – biochemical, small-molecule microarray, fluorescence 635/667 nm, 0.5 µg/mL protein, primary screen (AID 1183); details: fluorescence 635 nm, higher = more signal
[3] = blood-stage malaria parasite viability loss – strain 3D7, DAPI fluorescence, 100 nL, primary screen (AID 1184);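 further: parasites grown inside human red blood cells in medium with human serum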; details: P. falciparum 3D7 growth, 3 d, higher = more signal
[4] = target: Homeobox protein Hox-A13 (Mus musculus) (UniProt Q62424); assay: disruptors of Hoxa13 oligonucleotide interaction – biochemical, fluorescence polarization, labeled oligonucleotide, primary screen (AID 1185); details: Hoxa13:DNA binding, 15 min, higher = more signal, called active from +8 up or from −8 down
Chain of Homeobox protein Hox-A13 (Mus musculus) (Q62424 whole entry, looked up): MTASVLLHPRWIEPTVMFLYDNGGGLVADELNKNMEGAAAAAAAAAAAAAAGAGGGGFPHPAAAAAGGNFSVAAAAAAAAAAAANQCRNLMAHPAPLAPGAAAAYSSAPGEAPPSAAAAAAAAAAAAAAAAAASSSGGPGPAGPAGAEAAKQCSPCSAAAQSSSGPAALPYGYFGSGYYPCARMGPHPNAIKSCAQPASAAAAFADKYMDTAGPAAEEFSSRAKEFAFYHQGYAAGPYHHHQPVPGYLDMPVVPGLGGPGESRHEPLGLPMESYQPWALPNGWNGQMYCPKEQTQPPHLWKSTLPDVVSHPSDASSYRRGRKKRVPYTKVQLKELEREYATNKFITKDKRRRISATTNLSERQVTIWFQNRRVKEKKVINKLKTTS

[5] = blockers of DNA damage checkpoint Chk1 activation – imaging, HeLa, hydroxyurea, phospho-Chk1 antibody, percent positive cells, primary screen (AID 1186); details: hydroxyurea-induced phospho-Chk1 immunofluorescence imaging, higher = more signal
[6] = blockers of DNA damage checkpoint Chk1 activation – imaging, HeLa, hydroxyurea, phospho-Chk1 nuclear intensity, primary screen (AID 1187); details: hydroxyurea-induced phospho-Chk1 immunofluorescence imaging, higher = more signal

| SMILES | composite z-score [1] | composite z-score [2] | z-score [3] | z-score [4] | z-score [5] | z-score [6] |
| --- | --- | --- | --- | --- | --- | --- |
| COc1cc(Cc2cc3c(c(CCc4ccccc4)n2)[Si](C(C)C)(C(C)C)O[C@H]3c2ccccc2)cc(OC)c1OC | 0.41 (inactive) | 0.202 | 0.578 | -5.59 (inactive) | -0.167 (inactive) | -0.286 (inactive) |
| COc1ccc([Si](C)(C)[C@H]2[C@H](CC(=O)N(CCO)Cc3ccccc3)O[C@@]3(C(=O)N(Cc4cccc(N5CCCCC5=O)c4)c4ccccc43)[C@@H]2C)cc1 | 2.13 (inactive) | 0.587 | -2.59 | -0.38 (inactive) | -0.929 (inactive) | -0.607 (inactive) |
| CC[C@@H](O[Si](C#C[Si](C(C)C)(C(C)C)C(C)C)(C(C)C)C(C)C)c1cn([C@H](CO)Cc2ccccc2)nn1 | -0.0433 (inactive) | 0.411 | -0.348 | -1.31 (inactive) | -0.058 (inactive) | -0.0008 (inactive) |
| COC(=O)C(CC#Cc1ccc2c(c1)[C@]1(C(=O)N2)[C@H](c2ccc(OCCO)cc2)N2[C@H](c3ccccc3)[C@H](c3ccccc3)OC(=O)[C@H]2[C@@H]1C(N)=O)C(=O)OC | 0.372 (inactive) | 0.657 | -0.983 | -1.34 (inactive) | -0.143 (inactive) | -0.303 (inactive) |
| C=C[C@H](OC)[C@@H](O)c1ccc(OC)c(O)c1 | -1.51 (inactive) | 1.1 | -0.874 | -1.36 (inactive) | 0.171 (inactive) | 0.705 (inactive) |
| CC(C)(C)OC(=O)CC[C@@]1(C(N)=O)N=C(c2ccc(OCCCO)cc2)O[C@@H]1c1ccccc1CN=[N+]=[N-] | -0.015 (inactive) | 0.297 | 1.1 | -4.71 (inactive) | 0.3 (inactive) | 0.317 (inactive) |
| CN1C(=O)C2C=CC(C(O)COCc3ccccc3)N(Nc3ccc([N+](=O)[O-])cc3[N+](=O)[O-])C2C1=O (configuration not stated) | 0.649 (inactive) | 0.544 | 0.391 | -4.41 (inactive) | -0.589 (inactive) | -0.803 (inactive) |
| CCCCCCc1nc(Cc2cc(OC)c(OC)c(OC)c2)c(C)c2c1[Si](C(C)C)(C(C)C)OC2 | -0.814 (inactive) | 0.0092 | -2.76 | -1.45 (inactive) | -0.817 (inactive) | -0.386 (inactive) |
| COCCCNC(=O)[C@@]1(Cc2ccccc2I)c2ccccc2C(=O)N(Cc2ccccc2OC)[C@H]1c1ccc(CO)cc1 | 1.02 (inactive) | 0.0714 | -1.07 | -4.88 (inactive) | -0.14 (inactive) | 0.04 (inactive) |
| COC(=O)[C@]1(Cc2ccccc2CN=[N+]=[N-])N=C(c2ccc(OCCCO)cc2)O[C@@H]1c1ccccc1N=[N+]=[N-] | 0.0771 (inactive) | 0.724 | -2.04 | 0.381 (inactive) | -0.485 (inactive) | -0.543 (inactive) |
| CCCCC(=C=CC[C@@H](O)c1ccc(OCCO)cc1)CCO | 0.218 (inactive) | 0.336 | -1.39 | -3.71 (inactive) | 0.102 (inactive) | 0.509 (inactive) |
| C=CCNC(=O)[C@@H]1[C@H]2C(=O)O[C@H](c3ccccc3)[C@H](c3ccccc3)N2[C@H](c2ccc(O)cc2)[C@@]12C(=O)Nc1ccc(C#CC3=CCCCC3)cc12 | 1.79 (inactive) | 0.716 | 0.155 | 0.828 (inactive) | 0.0206 (inactive) | -0.275 (inactive) |
| COC(=O)[C@@]1(Cc2ccc(F)cc2)[C@@H]2C(=CC(=O)[C@H]2CC(=O)C(=O)N2CCCC2)CN1C(=O)c1ccccc1 | 0.47 (inactive) | 0.839 | -1.72 | -4.84 (inactive) | 0.261 (inactive) | 0.278 (inactive) |
| COc1ccc([Si](C)(C)[C@@H]2[C@@H](CC(=O)N3CCC[C@H]3CO)O[C@]3(C(=O)N(Cc4cccc(N5C(=O)c6cccc7cccc5c67)c4)c4ccccc43)[C@H]2C)cc1 | 3.7 (inactive) | 0.703 | -2.1 | -2.34 (inactive) | -0.798 (inactive) | -0.489 (inactive) |
| CC[C@@H]1C=C(C(=O)O)[C@H](c2cccc(Cl)c2)N1S(=O)(=O)c1ccc(C)cc1 | 0.415 (inactive) | 0.141 | 1.85 | -3.71 (inactive) | 0.198 (inactive) | -0.141 (inactive) |
| [N-]=[N+]=Nc1ccccc1C[C@]1(C(N)=O)COC(c2ccc(OCCCO)cc2)=N1 | 0.29 (inactive) | 0.546 | -1.88 | -4.74 (inactive) | -0.393 (inactive) | -0.137 (inactive) |
| C=CC[C@]1(C(N)=O)N=C(c2ccc(OCCCO)cc2)O[C@H]1c1ccccc1N=[N+]=[N-] | 1.26 (inactive) | 0.688 | -1.98 | -5.2 (inactive) | -0.37 (inactive) | -0.532 (inactive) |
